# Measurements taken from publication PMC5540273 (PLoS ONE, 2017).
# What was measured:
# IKK-alpha = system: T1, IKK-alpha
# T1 construct: gene CHUK
# IKK-beta = system: T2, IKK-beta
# T2 construct: gene IKBKB
# [1] = system: JAK1(JH1domain-catalytic)
# 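Further: kd values determined as follow-up on hits from a single-replicate KINOMEscan panel screen.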
smiles,measurement,setting,value
Cc1nnc(-c2ccc3occ(-c4ccc(S(C)=O)cc4)c3c2)[nH]1 (centres unmarked),Kd,HIPK3,0.34 µM
Cc1c(O)cccc1Nc1ccnc2ccc(C(F)(F)F)cc12.Cl [GW466413],Kd,HUNK,> 10 µM
O=C1NC(=O)C(N2CCc3ccccc32)=C1c1ccccc1Cl [SB-373598],Kd,IKK-alpha,> 10 µM
O=S(=O)(c1ccc(-c2ccnc3[nH]ccc23)cc1)N1CCCC1 [GSK846226],Kd,IKK-beta,0.27 µM
CC(C)(C)c1ccc(C(=O)Nc2cn3cc(Cl)ccc3n2)cc1,Kd,IKK-beta,> 10 µM
COc1cc2ncnc(Nc3ccc4nc(-c5ccccc5)[nH]c4c3)c2cc1OC.Cl [GW282450],Kd,INSR,> 10 µM
Cc1cc(N2Cc3ccccc3C2)nc(Nc2ccc(S(=O)(=O)N3CCOCC3)cc2)n1.Cl [GSK1669917],Kd,INSR,> 10 µM
Cc1c(Cn2ccn3c(=O)cc(N4CCOCC4)nc23)cccc1C(F)(F)F [GSK2289044],Kd,[1],> 10 µM
